Out of some 4,100 compounds screened, about 1,600 (39%) were called active. Another 25% or so got no clear call; they are omitted. The call rests on the fitted dose curve; in most records, active means well fitted inhibition curve with a large enough effect; inconclusive means small, poorly fitted or top-dose-only effect; inactive means no such curve, though single readings can be large or run the other way. The list shows a part of the results. Where a call stands in place of a potency, no number is given.
Assay: qHTS Validation assay for Inhibitors of Plasmodium falciparum Dd2 growth in vitro; further: nearly all actives have a fitted effect of over 70% in size
Settings: P. falciparum Dd2 in RBCs, SYBR Green growth, 72 h; series mostly up to 28.7 µM
In short: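 P. falciparum Dd2-infected red blood cells (2.5% hematocrit, 0.3% parasitemia) grown 72 h at 37 °C under 5% O2 with compounds in a titration, 29 uM to 0.5 nM final. Growth read as SYBR Green-1 fluorescence after ~16 h lysis; artesunate 300 nM as positive control.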
Potency means the concentration at half of the fitted maximal effect.

Compound | Potency
CC(C)c1nc2oc3c(NCC4CCCO4)ncnc3c2c2c1CCC2 (centres undefined) | inactive
CCOc1ccc(NC(=O)c2cnn3c2NC(c2cccc(OC)c2)=CC3c2ccccc2)cc1 (centres undefined) | 4.73 µM (active)
CCOc1ccc(Nc2nc(NCC3CCCO3)c3ccccc3n2)cc1 (centres undefined) | 1.88 µM (active)
O=C1CCC2(CCCO2)CCN1Cc1ccccc1 (centres undefined) | inactive
Cc1ccc(C(=O)NN2C(=O)C3C4C=CC(C4)[C@@H]3C2=O)cc1 (some centres undefined) | inactive
COc1ccc(CNC(=O)C2CCN(c3nc(-c4ccccc4)nc4c3CCC4)CC2)cc1 | 7.5 µM (active)
COc1ccc2c(c1)c(=O)c(S(=O)(=O)c1ccc(F)cc1)cn2CC(=O)Nc1ccc(C)cc1C | inactive
FC(F)(F)c1cnc(N2CCCN(C(=S)Nc3ccccc3)CC2)c(Cl)c1 | 4.73 µM (active)
O=C(Cc1ccccc1)N1CCCC2(CC(c3cccc(C(F)(F)F)c3)=NO2)C1 (centres undefined) | inactive
O=C(c1cc2c(s1)CCCC2)N1CCc2c(nc3cc[nH]n3c2=O)C1 | inactive
Cc1cn(-c2cc(C(=O)Nc3ccc(C)c(NC(=O)C(=O)c4c[nH]c5ccccc45)c3)cc(C(F)(F)F)c2)cn1 | 2.11 µM (active)
CC(C)NC(=O)N1CCCC(Cn2c(C3CC3)nc3cccnc32)C1 (centres undefined) | inactive
Cc1cc(C)c(CN2C(=O)c3ccccc3S(=O)(=O)c3ccc(C(=O)OCC4CCCO4)cc32)c(C)c1 (centres undefined) | 6.68 µM (active)
CN(C)c1nc2c(c(=O)[nH]1)CCN(Cc1ccc(Br)cc1)CC2 | 13.3 µM (active)
CC(C)c1ccccc1NC(=O)Cn1cccc1-c1nc(-c2ccc(F)cc2)no1 | 2.99 µM (active)
Cc1cccc(C(=O)NC2CCN(c3cc(-c4ccc(Cl)cc4)[nH]n3)C2)c1 (centres undefined) | inactive
O=C(C1CCC1)N1CCC2(CC1)CC(N(Cc1ccccc1)C1CC1)CCO2 (centres undefined) | inactive
CN(CCNC(=O)c1cc2c(-c3ccccc3F)nn(C)c2s1)C1CCCCC1 | 5.96 µM (active)
COc1ccc2nc(C[C@@H]3C[C@@H](C(C)C)[C@H](CNCc4ccccn4)C=C3C)[nH]c2c1 | 0.769 µM (active)
COc1ccccc1-c1cc(C(=O)N2CCN(S(=O)(=O)c3ccc(C)cc3)CC2)[nH]n1 | 7.5 µM (active)
Cc1cc(=O)n(CC(=O)Nc2ccccc2F)c(N2CCc3ccccc3C2)n1 | inactive
CCOC(=O)c1c(S(=O)(=O)N2CCCC(C(=O)N3CCN(c4cccc(C)c4C)CC3)C2)c(C)n(C)c1C (centres undefined) | 1.06 µM (active)
COc1cccc(OC)c1C(=O)Nc1cccc(-c2nc3cc(C)cc(C)c3o2)c1 | inactive
CCOc1ccc(C(=O)Nc2cccc(NC(=O)c3ccc(C(C)(C)C)cc3)c2)cc1Br | inactive

From PubChem BioAssay AID1347416 (National Center for Advancing Translational Sciences (NCATS), 2020)
